The supplement of paper PMC3334620
In all, about 33,000 sequences were measured (“E-score (-0.5 to 0.5)”: median about -0.016, highest 2% from about 0.31 on). This is one part of a sample in which the highest values are shown more often than they occur.

target: Cst6 (UniProt P40535); test: PBM E-score (8-mer binding enrichment) (E-score (-0.5 to 0.5)); higher = stronger / more preferred TF binding; details: protein concentration: 200 nM; construct: GST-DNA-binding domain
Protocol: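 Universal 'all 10-mer' protein binding microarrays (Agilent AMADID 015681) probed with GST-tagged S. cerevisiae TFs (full-length or DBD) made by in vitro transcription/translation (PURExpress), about 100-200 nM. Bound TF was detected with fluorescent anti-GST. Each ungapped 8-mer (which stands for itself and its reverse complement) is scored by the PBM enrichment score (E-score), a modified Wilcoxon-Mann-Whitney statistic from -0.5 to +0.5, computed with the Universal PBM Analysis Suite. Scale: above 0.35 generally sequence-specific binding.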

Chain of UniProt P40535 (P40535 whole entry, the tested form may be a part): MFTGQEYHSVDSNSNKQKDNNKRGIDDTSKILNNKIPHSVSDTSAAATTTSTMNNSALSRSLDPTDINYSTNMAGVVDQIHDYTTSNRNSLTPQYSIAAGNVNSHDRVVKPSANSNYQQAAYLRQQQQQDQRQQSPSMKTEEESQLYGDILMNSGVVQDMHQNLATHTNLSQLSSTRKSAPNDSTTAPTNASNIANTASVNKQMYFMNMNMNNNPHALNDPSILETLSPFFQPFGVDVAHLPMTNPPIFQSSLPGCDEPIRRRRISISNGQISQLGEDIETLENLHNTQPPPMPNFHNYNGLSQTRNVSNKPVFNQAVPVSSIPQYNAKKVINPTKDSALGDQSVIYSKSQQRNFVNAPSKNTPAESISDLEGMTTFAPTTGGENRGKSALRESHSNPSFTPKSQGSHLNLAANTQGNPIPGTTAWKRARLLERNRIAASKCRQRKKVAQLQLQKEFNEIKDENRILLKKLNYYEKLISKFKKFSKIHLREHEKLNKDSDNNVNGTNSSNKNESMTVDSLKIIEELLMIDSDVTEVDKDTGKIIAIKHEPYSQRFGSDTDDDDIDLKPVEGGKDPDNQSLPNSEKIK

| Sequence | PBM E-score |
| --- | --- |
| AAACGTAG | -0.0946 |
| AATTACGG | 0.183 |
| CTAACGTC | 0.356 |
| GAATGATA | 0.278 |
| ATAAAAAA | 0.234 |
| GTAATAAC | 0.197 |
| TGCTGACA | 0.0293 |
| CTGGTGTC | -0.119 |
| ATGACTCA | 0.309 |
| CAAGGTTC | -0.155 |
| ACGTCAGA | 0.464 |
| AAATTATG | 0.164 |
| AGGTCCAT | -0.0689 |
| GATGCACC | -0.163 |
| CCGGATCC | -0.199 |
| CTCACCGA | 0.048 |
| ATATCATA | 0.315 |
| AATGCCGT | 0.418 |
| GAAGTGGA | -0.16 |
| GCTCAATA | 0.0653 |
| ACACGTCA | 0.481 |
| CATACGCC | 0.156 |
| AGCTCCGA | -0.145 |

| Sequence | PBM E-score |
| --- | --- |
| ATGATGAA | 0.367 |
| AATTATCC | 0.188 |
| GTGCAGAA | 0.0789 |
| ATTGCGTC | 0.34 |
| CAAGAACA | 0.053 |
| AAATATAA | 0.233 |
| GTCATCAC | 0.409 |
| CCGCGTCC | 0.099 |
| GGTAGGCA | -0.184 |
| CATGTCAA | 0.161 |
| AGTGATAT | 0.0988 |
| CCTGGATC | -0.334 |
| CGGACATA | 0.0467 |
| CGTGAGAG | -0.269 |
| GGCTCCCC | -0.226 |
| ATTCTCGC | -0.17 |
| CCATAGCG | -0.0739 |
| AAGCGATG | -0.134 |
| CGGTCCTC | -0.133 |
| AGTATGAA | 0.0821 |
| CCTCATCA | 0.161 |
| GCATCGAA | -0.0745 |
| GCTTGATA | 0.162 |

| Sequence | PBM E-score |
| --- | --- |
| CAACAGCA | 0.00053 |
| AGCTATCG | -0.106 |
| AGCCGATA | -0.0664 |
| GCATGACA | 0.288 |
| GTGTCATA | 0.249 |
| ACGCCGCG | 0.302 |
| CACGTTAC | 0.143 |
| ATAATATA | 0.358 |
| GGCGTCAC | 0.431 |
| ATAGCTAT | -0.0877 |
| AACGTAAG | 0.306 |
| AAGTACCT | -0.196 |
| ATAAGAAC | 0.248 |
| CTCATGAC | 0.335 |
| GACGTCCC | 0.016 |
| ACGTATGG | 0.158 |
| TCGAAGCA | -0.0376 |
| TCATATAA | 0.305 |
| GGACGAAC | -0.0196 |
| CAGCCTTA | -0.254 |
| GAGCTAAA | -0.0615 |
| AAATTAGC | 0.153 |
| CGCTGCAC | -0.0108 |

| Sequence | PBM E-score |
| --- | --- |
| AATGATAG | 0.174 |
| ACCGTGCC | 0.0391 |
| CGCCGAGC | 0.0842 |
| CTGACATA | 0.324 |
| GGTGATTA | 0.206 |
| CGATGCAA | -0.0639 |
| ATAATATC | 0.219 |
| ATAATTAC | 0.349 |
| AACAGGCA | -0.0324 |
| TCTACAGA | -0.0513 |
| CAGTGACG | 0.435 |
| GACGTGAA | 0.142 |
| AATAAGAG | 0.055 |
| ATGGCACG | 0.111 |
| GCCGTGCA | 0.279 |
| ACCGTCCA | -0.185 |
| ATCGCTGG | -0.217 |
| AGTCACCA | 0.0433 |
| ATACATAA | 0.258 |
| GTACGGCA | 0.249 |
| CCGTAACC | -0.0836 |
| CATTGACG | 0.358 |
| GTAATCTA | 0.345 |

| Sequence | PBM E-score |
| --- | --- |
| AGTATGTC | 0.155 |
| GAACCAAA | -0.0818 |
| AGAAATTG | 0.27 |
| AGTGACCC | -0.164 |
| CTGATGAA | 0.0772 |
| ACAAAAAA | 0.311 |
| AAAATGAT | 0.298 |
| CGGGCGTC | -0.0942 |
| CCAATTGG | -0.0187 |
| AGACGTAA | 0.371 |
| CATACGGA | 0.049 |
| TACCGACA | 0.075 |
| CATGTCAG | 0.144 |
| ATTTTACG | 0.316 |
| AAAGGGGC | -0.196 |
| AAGATGAG | -0.0416 |
| ATGCGGCG | 0.343 |
| ACCTAGTA | -0.284 |
| AAAATGAA | 0.155 |
| GGTGGCGA | -0.11 |
| ACCTTTTC | -0.133 |
| CTGTCATC | 0.186 |
